Source: ChEMBL document CHEMBL3988442, “University of Dundee, Small-Polar-MMV Screening Library” (2021)
About 13,000 (27%) of roughly 48,000 compounds showed an effect of 50% or more. This is one part of the list.

tested on: Wolbachia pipientis; assay: Anti-Wolbachia Cell-Based Screen; type: functional; set-up: scale not given: in the data most compounds retested in dose-response had high values; conditions: 5 µM

Compared with `CC(=O)c1c(C)cc(C)c(Cn2ccnc2S(C)(=O)=O)c1C`, `Cc1cc(C)c(S(=O)(=O)Nc2c(C)nc(N3CCCC3)nc2C)cc1C` is higher in “Percent Effect” value: -6.43% for the first, 12.58% for the second.

Going from `CCOCCCC(=O)Nc1[nH]nc(-c2ccncc2)c1C` to `CCOCC(=O)NC(C)c1cc(C)ccc1C` (stereo not given), the “Percent Effect” value falls from 17.32% to 4.424%.

Going from `Cc1ccccc1-n1cnnc1SCC(=O)NCC1CCCO1` (stereo not given) to `Cc1ccccc1-n1cnnc1SCC1CCCCO1` (stereo not given), the “Percent Effect” value falls from 6.164% to 0.1895%.

First: Cc1ccccc1-n1cnc(Cl)c1CO
Second: OCc1c(Cl)ncn1-c1ccccc1
The “Percent Effect” value of the first is lower: 94.22% for the first, 94.93% for the second.

First: Cc1ccoc1C(=O)NCCOc1ncc(Cl)cc1Cl
Second: CCOCC(=O)Nc1ncc(I)cc1C
The “Percent Effect” value of the first is lower: -11.16% for the first, -8.606% for the second.

First: Cc1nn(CCC#N)c(C)c1[C@@H]1C=C[C@@H](NCc2cccc(Cl)c2)C1
Second: OC1CCN(c2ccc(CNc3nc4ccccc4o3)cc2F)CC1
The “Percent Effect” value of the first is lower: -10.09% for the first, -1.066% for the second.

Going from `O=C(Nc1ccncc1)NC1CCN(c2ccccc2OC(F)F)C1` (stereo not given) to `Cc1cccc(N2CCC(NC(C)c3cccs3)CC2)n1` (stereo not given), the “Percent Effect” value falls from -11.28% to -26.34%.

Compared with `Cc1noc(CCCc2nc(C3CCOC3)no2)n1` (stereo not given), `Cc1noc(C)c1CCc1nc(C2CCOC2)no1` (stereo not given) is higher in “Percent Effect” value: 78.93% for the first, 100.6% for the second.

Going from `Cc1ccc(CCc2nc(C3CCOC3)no2)o1` (stereo not given) to `Cc1ccccc1CS(=O)(=O)Cc1nc(C2CC2)no1`, the “Percent Effect” value falls from 90.49% to -6.253%.

Going from `Cc1noc(CCCC(=O)N(CC2CCOC2)C2CC2)n1` (stereo not given) to `CC(C)c1noc(CCCC(=O)NC2CCS(=O)(=O)C2)n1` (stereo not given), the “Percent Effect” value rises from -3.8% to 7.76%.

First: CC(C)CCN1CCN(Cc2nc(C3CC3)no2)CC1
Second: Cc1noc(C)c1Cc1nc(C2CC2)no1
The “Percent Effect” value of the first is higher: -1.38% for the first, -12.44% for the second.

Compared with `Cc1noc(C)c1CS(=O)(=O)Cc1nc(C2CC2)no1`, `CCc1nc(C2CCCN(c3nccc(C)n3)C2)no1` (stereo not given) is higher in “Percent Effect” value: -5.953% for the first, -0.3429% for the second.

First: c1nc(CSc2nnc(C3CC3)s2)cs1
Second: Cc1nc(C(=O)N2CCC(c3nnc(Cn4ccnc4)n3C)CC2)cs1
The “Percent Effect” value of the first is lower: -11.09% for the first, 92.58% for the second.

First: CCN1CCC(CC(=O)NCc2cc(C)nn2C)CC1
Second: COCCN1CCC(CNc2nc3ccccc3o2)CC1
The “Percent Effect” value of the first is lower: -11.94% for the first, 8.013% for the second.

Compared with `CC(C)c1nn(C)c(N2CCOCC2)c1CNCC(=O)N(C)C`, `CC(C)c1nn(C)c(N(C)C)c1CNCCC(=O)N(C)C.Cl` is higher in “Percent Effect” value: -5.66% for the first, -2.081% for the second.

Compared with `COc1c(CNC2(c3noc(C)n3)CCC2)c(C(C)C)nn1C.Cl`, `COc1c(CNCc2cnn(C)c2)c(C(C)C)nn1C` is higher in “Percent Effect” value: -8.281% for the first, -6.64% for the second.

Compared with `COc1c(CNCC(=O)N2CCN(C)CC2)c(C(C)C)nn1C`, `CC(C)c1nn(C)c(Cl)c1CNCC(=O)N1CCN(C)CC1.Cl` is higher in “Percent Effect” value: 95.67% for the first, 99.42% for the second.

Compared with `C[C@@H]1CN(c2ccc3c(Cl)ccnc3c2F)CC(C(N)=O)O1` (stereo not given in full), `Cc1ccc([C@]2(O)CC[C@H]3CN(Cc4ccc(Cl)cc4Cl)C[C@H]32)nc1` is higher in “Percent Effect” value: -9.196% for the first, 121.2% for the second.

Going from `CC(C)(C)S(=O)(=O)c1ccc(N2CCN(c3ccccn3)CC2)nn1` to `CN(CCO)Cc1nnc(C2CCN(C(=O)c3ccccn3)CC2)n1C`, the “Percent Effect” value falls from 14.84% to -1.336%.

Compared with `COCC(=O)N1CCC2(CC(=O)N(c3cccc(F)c3)C2)C1` (stereo not given), `CC(C)NC(=O)N1CCC2(CC(=O)N(c3cccc(C#N)c3)C2)C1` (stereo not given) is higher in “Percent Effect” value: -16.31% for the first, -3.038% for the second.

First: Cc1cccc(N2CC3(CCN(S(=O)(=O)c4ccccc4)C3)CC2=O)c1 (stereo not given)
Second: Cc1cccc(NC(=O)N2CCC3(CC(=O)N(c4ccsc4)C3)C2)c1 (stereo not given)
The “Percent Effect” value of the first is lower: -6.441% for the first, 111.9% for the second.

Compared with `O=C(Nc1ccccc1)N1CCC2(CC(=O)N(c3ccsc3)C2)C1` (stereo not given), `O=C(Cc1ccccc1)N1CCC2(CC(=O)N(c3ccsc3)C2)C1` (stereo not given) is lower in “Percent Effect” value: 106% for the first, 4.465% for the second.

Compared with `CC(C)NC(=O)N1CCC2(CC(=O)N(c3ccsc3)C2)C1` (stereo not given), `CC(C)NC(=O)N1CCC2(C1)CN(c1ccsc1)C(=O)CN2C.O=C(O)C(F)(F)F` (stereo not given) is lower in “Percent Effect” value: 94% for the first, -13.82% for the second.

Going from `CCN1CC2(CNCCN(C(=O)Nc3ccccc3)C2)CC1=O.O=C(O)C(F)(F)F` (stereo not given) to `Cc1cccc(C2(NC(=O)CCN3C(=O)CCC3=O)CCCC2)c1`, the “Percent Effect” value rises from -17.66% to -3.276%.

Compared with `O=C(c1cnccn1)N1CC[C@H]2[C@@H]1CCC(=O)N2c1cccnc1`, `Cn1c(Cn2ccnc2)nnc1C1CCN(C(=O)c2cccnc2)CC1` is higher in “Percent Effect” value: -6.797% for the first, 92.17% for the second.

Going from `COc1cc(C)cc(C(C(=O)O)N(C)Cc2ccncc2C)c1OC` (stereo not given) to `CN(CCO)Cc1nnc(C2CCN(C(=O)c3cccnc3)CC2)n1C`, the “Percent Effect” value falls from 4.518% to -5.743%.

Compared with `CN(C)C(=O)CN1C[C@@H]2CC[C@H](C1)N(Cc1ccc(Cl)cc1Cl)C2`, `CC(C)N1CCO[C@H]2CN(C(=O)c3ccc(N(C)C)cc3)C[C@H]21` is higher in “Percent Effect” value: -35.05% for the first, -8.625% for the second.

Compared with `CSc1ccc(CN2C[C@@H]3CC[C@@](O)(c4ccc(C)cn4)[C@@H]3C2)cc1`, `COCc1ccccc1NC(=O)NCc1ccc(OCC2CC2)nc1` is lower in “Percent Effect” value: 135.2% for the first, 7.542% for the second.

First: COCCOc1ccc(CNc2nc3ccccc3nc2N)cn1
Second: COCCOc1ccc(CNc2cnc3ccccc3n2)cn1
The “Percent Effect” value of the first is higher: 162.2% for the first, 132.7% for the second.

Compared with `COCCOc1ccc(NCc2cccc3cn[nH]c23)cn1`, `COCCOc1ccc(CNc2nc3ccccc3o2)cn1` is higher in “Percent Effect” value: -20.32% for the first, 106.2% for the second.

Going from `COCCN1CCC(CNc2cnc3ccccc3n2)CC1` to `Cl.O=C1CC(NCc2cnc(N3CCCC3)nc2)CN1c1ccccc1` (stereo not given), the “Percent Effect” value rises from -17.24% to 36.64%.

Compared with `OCCOc1ccc(NCc2cccnc2)cn1`, `CN(C(=O)c1ccc[nH]1)C1CC(=O)N(Cc2ccccc2)C1=O` (stereo not given) is lower in “Percent Effect” value: 7.993% for the first, -8.622% for the second.

Compared with `CNC(=O)N1CCC2(CC1)CN(C)Cc1cc(F)ccc12.Cl`, `Cc1cc(C(=O)N2CCC(c3nnc(Cn4ccnc4)n3C)CC2)cs1` is higher in “Percent Effect” value: 24.69% for the first, 95.2% for the second.

Going from `Cc1nn(C)c(C)c1C1CCCN1Cc1nnc(C2CC2)n1C` (stereo not given) to `CCCc1nnc(N2CCCC(c3nnc(Cn4ccnc4)n3C)C2)s1` (stereo not given), the “Percent Effect” value rises from -7.496% to 0.1518%.

Going from `Cn1c(Cn2ccnc2)nnc1C1CCN(C(=O)c2ccccn2)CC1` to `Cc1nc(C(=O)N2CCC(c3nccn3Cc3ccncc3)CC2)cs1`, the “Percent Effect” value falls from 107.7% to -0.8492%.
